Laboratory results: PMC5540273 (PLoS ONE, 2017)

Assays:
Conditions in all cases: concentration: 1 μM, replicates: in singlicate; n = 1
PIP5K2C = test system: T1, PIP5K2C
T1 construct: gene PIP4K2C

PKAC-alpha = test system: T2, PKAC-alpha
T2 construct: gene PRKACA

PKAC-beta = test system: T3, PKAC-beta
T3 construct: gene PRKACB

PKMYT1 = test system: PKMYT1
PKN1 = test system: PKN1
PKN2 = test system: PKN2
PLK1 = test system: PLK1
PLK2 = test system: PLK2
PLK3 = test system: PLK3
PLK4 = test system: PLK4
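Note: KINOMEscan kinase panel screen.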

Row | Compound | %Inh (PIP5K2C) [%] | %Inh (PKAC-alpha) [%] | %Inh (PKAC-beta) [%] | %Inh (PKMYT1) [%] | %Inh (PKN1) [%] | %Inh (PKN2) [%] | %Inh (PLK1) [%] | %Inh (PLK2) [%] | %Inh (PLK3) [%] | %Inh (PLK4) [%]
1 | Cc1cc(N2CCC(NS(=O)(=O)c3ccc(F)cc3)CC2)nc(Nc2cccc(C#N)c2)n1.O=C(O)C(F)(F)F [GSK1653537] | 4 | 3 | 0 | 0 | 23 | 0 | 5 | 0 | 0 | 0
2 | NC(=O)c1sc(-n2cnc3ccccc32)cc1OCc1ccccc1F [GSK1024306] | 8 | 21 | 2 | 0 | 60 | 0 | 99.8 | 99 | 98.8 | 0
3 | Cc1ccc(C)c(NC(=O)NCCNc2ccnc(Nc3ccc(F)cc3)n2)c1 [GSK1379878] | 25 | 0 | 0 | 0 | 0 | 0 | 4 | 0 | 0 | 0
4 | Fc1cccc(COc2ccc(Nc3ncnc4cc[nH]c34)cc2Cl)c1 | 5 | 25 | 1 | 10 | 0 | 0 | 23 | 23 | 23 | 27
5 | COc1ccc(-c2oc3ncnc(N)c3c2-c2ccc(OC)cc2)cc1 [SB-589132] | 63 | 0 | 0 | 0 | 0 | 0 | 3 | 0 | 0 | 0
6 | c1ccc(-c2ccc3c(-c4ccnc(Nc5ccc6c(c5)OCCO6)n4)cnn3n2)cc1 [GW818941] | 36 | 0 | 28 | 3 | 65 | 0 | 9 | 0 | 0 | 0
7 | O=C(CCO)NCCn1ccc2ncnc(Nc3ccc(Oc4cccc(C(F)(F)F)c4)c(Cl)c3)c21 | 26 | 0 | 12 | 10 | 0 | 1 | 0 | 0 | 0 | 0
8 | Cl.O=S(=O)(c1cccc(F)c1)c1ccc(Nc2ncnc3cc(Br)sc23)cc1Cl [GSK306886] | 60 | 0 | 0 | 26 | 19 | 0 | 0 | 0 | 0 | 26
9 | N#Cc1ccc(Oc2ccc(Nc3ncnc4cc[nH]c34)cc2Cl)cc1 | 0 | 8 | 0 | 19 | 0 | 0 | 4 | 5 | 11 | 21
10 | Cc1ccc(NC(=O)c2cccc(C#N)c2)cc1-c1ccc(C(=O)Nc2ccncc2)cc1 [GSK1398463] | 0 | 0 | 0 | 0 | 28 | 0 | 0 | 0 | 0 | 2
11 | Cn1cc(-c2ccc3c(c2)CCN3C(=O)Cc2cccc(C(F)(F)F)c2)c2c(N)ncnc21 [GSK2606414] | 0 | 4 | 6 | 5 | 37 | 0 | 0 | 0 | 0 | 15
12 | CS(=O)(=O)CCNCc1nc(-c2ccc3ncnc(Nc4ccc(OCc5cccc(F)c5)c(Cl)c4)c3c2)cs1.Cl [GW583340] | 24 | 0 | 0 | 0 | 0 | 0 | 0 | 0 | 0 | 3
13 | Cc1cccc(-c2nc(Nc3ccc4[nH]nnc4c3)c3ccccc3n2)n1 [GW867587] | 0 | 0 | 0 | 0 | 0 | 0 | 0 | 0 | 0 | 0
14 | CSc1nn2c(=O)cc(N3CCOCC3)nc2n1Cc1cccc(Cl)c1Cl [GSK2347225] | 7 | 24 | 12 | 0 | 5 | 0 | 55 | 0 | 5 | 13
15 | Clc1ccc(-c2cc(-c3c[nH]nc3-c3ccccn3)ccn2)cc1 [GW681251] | 39 | 0 | 0 | 7 | 0 | 0 | 0 | 0 | 0 | 4
16 | C[C@H]1CC[C@@H](C(=O)Nc2ccccc2)CN1c1cc(-c2ccc3c(N)n[nH]c3c2)nc(N)n1 [GSK2283293] | 15 | 0 | 0 | 0 | 0 | 0 | 0 | 4 | 0 | 0
17 | CCC(CC)(CC)n1cnc2c(N)ncnc21 [SKF-97620] | 0 | 11 | 14 | 2 | 0 | 0 | 45 | 32 | 21 | 7

Row | Compound | %Inh (PIP5K2C) [%] | %Inh (PKAC-alpha) [%] | %Inh (PKAC-beta) [%] | %Inh (PKMYT1) [%] | %Inh (PKN1) [%] | %Inh (PKN2) [%] | %Inh (PLK1) [%] | %Inh (PLK2) [%] | %Inh (PLK3) [%] | %Inh (PLK4) [%]
18 | CCc1nc(-c2cccc(N(C)S(=O)(=O)c3ccccc3)c2)c(-c2ccnc(Nc3ccc(N4CCN(C(C)=O)CC4)nc3)n2)s1 [GSK1645895] | 63 | 0 | 0 | 1 | 34 | 0 | 7 | 0 | 0 | 8
19 | Cc1ccc(O)cc1Nc1cc(C(F)(F)F)nc2ccc(-c3ccncc3)cc12 [GW630823] | 0 | 10 | 0 | 9 | 0 | 0 | 0 | 1 | 0 | 0
20 | Oc1ccc2ncnc(Nc3ccc(OCc4ccccc4)cc3)c2c1 [GI262866] | 40 | 0 | 0 | 5 | 1 | 0 | 0 | 0 | 0 | 0
21 | COC(=O)c1cccc(NC(=O)NCCNc2ccnc(Nc3ccc(F)cc3)n2)c1 [GSK1379883] | 22 | 3 | 0 | 10 | 3 | 0 | 4 | 0 | 0 | 0
22 | O=C(c1ccc(-c2cc(-c3c[nH]nc3-c3ccccn3)ccn2)cc1)N1CCCC1 [GW792479] | 97 | 0 | 22 | 0 | 0 | 0 | 0 | 0 | 12 | 0
23 | CC(C)N1CCC(n2cnc(-c3ccc(F)cc3)c2-c2ccnc(N)n2)CC1 [SB-223132] | 62 | 0 | 22 | 0 | 0 | 0 | 0 | 0 | 0 | 0
24 | Nc1nccc2scc(-c3ccc4c(c3)CCN4C(=O)Cc3cc(F)ccc3F)c12 [GSK2587663] | 13 | 0 | 12 | 1 | 0 | 0 | 0 | 0 | 0 | 0
25 | Nc1n[nH]c2nnc(-c3ccccc3)cc12 [SB-517389] | 7 | 0 | 0 | 0 | 7 | 0 | 0 | 35 | 33 | 9
26 | Nc1nc(-c2ccc3c(N)n[nH]c3c2)cc(N2CCCCC2)n1 [GSK2228768] | 0 | 56 | 0 | 13 | 18 | 0 | 0 | 0 | 0 | 0
27 | O=C(NCCCN1CCCC1=O)c1cnc(NCc2cc(Cl)ccc2Cl)nc1NC1CCNCC1 | 2 | 0 | 0 | 0 | 20 | 11 | 0 | 0 | 0 | 5
28 | C[C@@H]1CCN(C(=O)CO)C[C@@H]1N(C)c1ncnc2[nH]ccc12 | 0 | 0 | 93.7 | 100 | 20 | 21 | 0 | 0 | 12 | 3
29 | CCCc1ccc(S(=O)(=O)NC2CCN(c3ccnc(Nc4ccc(OC)cc4)n3)C2)cc1 (stereo not shown) [GSK1379737] | 66 | 0 | 0 | 0 | 0 | 0 | 1 | 0 | 0 | 0
30 | CSc1ccc(NC2=C(c3ccccc3Cl)C(=O)NC2=O)cc1 [SB-342411] | 0 | 74 | 0 | 25 | 36 | 0 | 8 | 0 | 0 | 13
31 | CC(=O)Nc1n[nH]c2ncc(-c3ccccc3)cc12 [SB-548492] | 0 | 0 | 14 | 0 | 0 | 29 | 1 | 27 | 25 | 8
32 | O=c1cc(N2CCOCC2)nc2n(Cc3cccc(Cl)c3)ccn12 [GSK2296823] | 0 | 0 | 0 | 11 | 34 | 0 | 5 | 0 | 0 | 0
33 | FC(F)(F)c1ccc(-c2cc(-c3c[nH]nc3-c3ccccn3)ccn2)cc1 [GW599550] | 59 | 10 | 6 | 0 | 0 | 0 | 0 | 0 | 0 | 10
34 | CC(C)(C)OC(=O)NC1CCCN(c2cc(-c3ccc4c(N)n[nH]c4c3)nc(N)n2)C1 (stereo not shown) [GSK2286096] | 0 | 0 | 0 | 0 | 0 | 0 | 16 | 0 | 0 | 10
